Our source for the activity, negative = inhibition and AC50 values is PubChem BioAssay AID1851 (National Center for Advancing Translational Sciences (NCATS), 2009).

Values joined by “and” are separate entries in the source; they are usually repeats but may differ in a detail not shown here. Equal values may be shown once. Among all 16,000 compounds or so, about 4,000 (25%) were called active. About 26% were inconclusive and are not listed. These entries were drawn from the full list. Values without a mark were called inactive. The call rests on the fitted dose curve; in most records, active means well fitted curve in the direction sought with a large enough effect; inconclusive means small, poorly fitted or top-dose-only effect, or effect the other way; inactive means no such curve, though single readings can be large or run the other way.
On the % scale 0 is the no-effect control and ±100 the full control effect.

The target in this assay is Cytochrome P450 2C9 (Homo sapiens) (UniProt P11712). In words: Cytochrome panel assay with activity outcomes. As to conditions: recombinant CYP, pro-luciferin dealkylation, luminescence, p450-cyp2c9; series mostly up to 57.1 µM.
Sequence of Cytochrome P450 2C9 (Homo sapiens) (P11712 whole entry, looked up): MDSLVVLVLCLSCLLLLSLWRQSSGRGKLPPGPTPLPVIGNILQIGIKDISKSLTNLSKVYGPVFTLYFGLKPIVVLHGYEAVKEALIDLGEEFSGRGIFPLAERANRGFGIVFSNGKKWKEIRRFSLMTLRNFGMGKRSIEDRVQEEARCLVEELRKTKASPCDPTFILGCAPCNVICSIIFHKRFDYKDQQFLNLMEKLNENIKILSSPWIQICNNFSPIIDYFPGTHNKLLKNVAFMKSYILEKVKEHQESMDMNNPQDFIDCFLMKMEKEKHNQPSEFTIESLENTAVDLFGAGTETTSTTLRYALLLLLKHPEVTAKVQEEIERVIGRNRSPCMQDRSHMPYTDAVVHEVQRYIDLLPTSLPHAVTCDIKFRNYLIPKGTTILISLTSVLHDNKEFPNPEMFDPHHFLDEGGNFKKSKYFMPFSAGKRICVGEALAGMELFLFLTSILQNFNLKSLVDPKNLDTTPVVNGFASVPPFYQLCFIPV
As for `CN(C)CCCNc1c2c(nc3ccc(Cl)cc13)CCCC2`, the activity, negative = inhibition was 6.4% [at 11.4 µM].
Take `Oc1ccc(CCNCc2cc3c(cc2Br)OCO3)cc1`: the activity, negative = inhibition was -10.6% [at 11.4 µM].
Same read-out and setting: next, `CNC[C@H](O)c1ccc(O)cc1`: “inactive”.
Consider `CC[C@@]1(c2ccc(N)cc2)CCC(=O)NC1=O`, for which the activity, negative = inhibition result was “inactive”.
A word on the AC50: it is the concentration giving half of the maximal activity seen. Consider `O=c1c(O)c(-c2cc(O)c(O)c(O)c2)oc2cc(O)cc(O)c12`, for which the AC50 is 12.6 µM (active) and 10 µM (active).
Regarding `CC(C)[C@@]1(NC(=O)[C@@H]2C[C@H]3c4cccc5[nH]cc(c45)C[C@@H]3N(C)C2)O[C@@]2(O)[C@H]3CCCN3C(=O)[C@H](Cc3ccccc3)N2C1=O`, the AC50 was 2.51 µM (active) and 6.31 µM (active).
As for `CN1[C@@H]2CC[C@H]1CC(O[C@@H](c1ccccc1)c1ccc(Cl)cc1)C2` (stereo partly drawn), the activity, negative = inhibition result is “inactive”.
For `O=c1cc(-c2ccc(O)cc2)oc2cc(O)cc(O)c12`, the activity, negative = inhibition result is “inactive”.
Same read-out and setting: next, `COC(=O)[C@H]1C(=O)c2ccccc2O[C@@](C(=O)OC)(c2ccccc2)[C@@H]1c1ccccc1`: -6.83% [at 11.4 µM]; `CC12CN3CC(C)(CN(C1)C31CCSCC1)C2=O`: “inactive”.
The same measure, in the same setting: next, `CC[N+](CC)(CCNC(=O)C(=O)NCC[N+](CC)(CC)Cc1ccccc1Cl)Cc1ccccc1Cl`: “inactive”; `Cc1cc(C)c(-n2c(O)c(C=NCCN3CCOCC3)c(=O)[nH]c2=O)c(C)c1`: “inactive”; `CCC1(CCSC(=N)N)C(=O)NC(=O)NC1=O`: 12.6% [at 11.4 µM].
For the molecule `NC(=NCCc1ccc(I)cc1)SCCCc1cnc[nH]1`, the activity, negative = inhibition entry is “inactive”.
Take `CC[C@@H]1CN2CCc3cc(OC)c(OC)cc3[C@H]2C[C@@H]1C[C@@H]1NCCc2cc(O)c(OC)cc21`: the activity, negative = inhibition result was “inactive”.
For `NC(N)=Nc1ccc2[nH]c3c(c2c1)C[C@]1(O)[C@@H]2Cc4ccc(O)c5c4[C@]1(CCN2CC1CC1)[C@H]3O5`, the activity, negative = inhibition entry is “inactive”.
`Clc1ccc([C@@H](OCCN2CCCCC2)c2ccccc2)cc1`: the activity, negative = inhibition is -7.32% [at 25.6 µM].
With `CN1[C@H](CC(=O)c2ccccc2)CCC[C@H]1C[C@H](O)c1ccccc1`, the activity, negative = inhibition entry was “inactive”.
Turning to `C[C@@H]1O[C@@H](O[C@H]2C[C@@H](O)[C@]3(CO)[C@@H]4[C@@H](O)C[C@]5(C)[C@H]([C@@H]6COC(=O)C6)CC[C@@]5(O)[C@H]4CC[C@@]3(O)C2)[C@H](O)[C@H](O)[C@@H]1O`, the activity, negative = inhibition result is “inactive”.
For `CCN1C[C@@]2(COC)CC[C@H](O)[C@@]34[C@@H]2C[C@@H]([C@@H]13)[C@]1(O)C[C@@H](OC)C2C[C@H]4[C@H]1[C@H]2OC(C)=O`, the activity, negative = inhibition was -9.7% [at 25.6 µM].
Consider `C[C@@]12CC[C@@H]3[C@H](CCC4=CC(=O)CC[C@]43C)[C@@H]1CC[C@@H]2C(=O)Cn1cnc2c(=S)nc[nH]c21`, for which the activity, negative = inhibition was -11.6% [at 11.4 µM].
On to `O=C(O)c1ccccc1-c1c2cc(Br)c(=O)cc-2oc2[c]([Hg])c(O)c(Br)cc12`, for which the AC50 was 0.631 µM (active).
With `N#CC(C#N)=Cc1ccc(O)c(O)c1`, the AC50 is 7.94 µM (active).
Turning to `NS(=O)(=O)c1cc([C@@]2(O)NC(=O)c3ccccc32)ccc1Cl`, the activity, negative = inhibition is -0.302% [at 25.6 µM].
As to `c1ccc2c(c1)[I+]c1ccccc1-2`, the concentration at half-maximal activity (AC50) was 1 µM (active) and 100 nM (active).
Consider `CCCn1c(C)c(C(=O)c2ccc3ccccc3c2)c2ccccc21`, for which the activity, negative = inhibition result is “inactive”.
Regarding `CC[C@@H]1[C@@H]2C[C@H]3[C@H]4N(C)c5ccccc5[C@@]45C[C@@H]([C@@H]2[C@@H]5O)N3[C@H]1O`, the activity, negative = inhibition was -8.54% [at 25.6 µM].
Still for that read-out and setting: next, `COCCCNC(=S)NC1CC2CCCC(C1)N2Cc1cccs1` (stereo not drawn): “inactive”.
Take `O=C(O)[C@@H]1C[C@H]1[C@@H](NP(=O)(c1ccccc1)c1ccccc1)c1ccccc1`: the activity, negative = inhibition entry is “inactive”.
In the case of `Cc1ccc(N2C(=O)/C(=C/c3ccc(CN(CCC#N)S(C)(=O)=O)o3)C(=O)NC2=S)cc1C`, the AC50 was 12.6 µM (active).
Turning to `O=P(O)(O)C(Cl)(Cl)P(=O)(O)O`, the activity, negative = inhibition entry is “inactive”.
In the case of `O=[N+]([O-])c1cc(-c2ccc([As](=O)(O)O)cc2)ccc1[As](=O)(O)O`, the activity, negative = inhibition was 16.8% [at 11.4 µM].
Consider `C[C@]12CC[C@@H]3C(=CCc4cc(O)ccc43)[C@@H]1CCC2=O`, for which the activity, negative = inhibition is -19.8% [at 25.6 µM].
For the molecule `Clc1cc(I)cc(Cl)c1NC1=NCCN1`, the activity, negative = inhibition entry is “inactive”.
Same read-out and setting: next, `Cc1nccc2c1[nH]c1ccccc12`: “inactive”; `Nc1nnnn1CCO`: -3.83% [at 11.4 µM]; `N#CCCN`: “inactive”.
Regarding `c1ccc(CCN2CCOCC2)nc1`, the activity, negative = inhibition is -0.553% [at 11.4 µM].
For the molecule `CCN(CCCl)Cc1ccccc1Br`, the activity, negative = inhibition entry was “inactive”.
Regarding `CCOC(=O)[C@@H]1[C@@H]2c3ccccc3-c3ccccc3[C@H]2C[C@H]1O`, the activity, negative = inhibition was 29.6% [at 11.4 µM].
Same read-out and setting: next, `N[C@@H](CP(=O)(O)O)C(=O)O`: 6.98% [at 11.4 µM].
On to `c1ccc(CN2CCCC3(CCNCC3)C2)cc1`, for which the activity, negative = inhibition entry is “inactive”.
As to `O=C(Oc1ccccc1)N1CCC[C@@]2(CCN(C(c3ccccc3)c3ccccc3)C2)C1`, the activity, negative = inhibition entry is “inactive”.
Consider `CC(C)C[C@H]1C(=O)N2CCC[C@@H]2[C@@]2(O)O[C@](NC(=O)[C@@H]3C=C4c5cccc6[nH]cc(c56)C[C@@H]4N(C)C3)(C(C)C)C(=O)N12`, for which the activity, negative = inhibition result was “inactive”.
Consider `NC(N)=Nc1ccc2[nH]c3c(c2c1)C[C@]1(O)[C@@H]2Cc4ccc(O)c5c4[C@]1(CCN2CC1CC1)[C@@H]3O5`, for which the activity, negative = inhibition result is “inactive”.
Regarding `CCCN1CCO[C@@H]2c3cc(O)ccc3OC[C@H]21`, the activity, negative = inhibition entry was “inactive”.
As for `CC(C)C[C@H](NC(=O)N1CCCCCC1)C(=O)N[C@H](Cc1cn(C)c2ccccc12)C(=O)N[C@H](Cc1ccccn1)C(=O)O`, the AC50 is 6.31 µM (active).
Regarding `C[C@H]1[C@H](NC(=O)/C(=N/OC(C)(C)C(=O)O)c2csc(N)n2)C(=O)N1S(=O)(=O)O` (stereo in doubt), the activity, negative = inhibition entry is “inactive”.
Turning to `O=C(CCCN1CCC(n2c(=O)[nH]c3ccccc32)CC1)c1ccc(F)cc1`, the activity, negative = inhibition result was “inactive”.
Same read-out and setting: next, `CCCN1CCC[C@H](c2cccc(C#N)c2)C1`: “inactive”; `COc1cc(CCN)c(OC)c(OC)c1`: -1.31% [at 11.4 µM]; `CP(=O)(O)C1=CCNCC1`: “inactive”.
The same measure, in the same setting: next, `C[C@@]12CC[C@H](O[C@@H]3O[C@H](CO)[C@@H](O)[C@H](O)[C@@H]3O)C[C@@H]1CC[C@H]1[C@H]2CC[C@@]2(C)[C@@H](C3=CCOC3=O)CC[C@]12O`: 2% [at 11.4 µM]; `c1cncc(CNCCN2CCNCC2)c1`: -12% [at 11.4 µM].
Consider `COc1cc(OC)c(/C=C2/C(=O)Nc3ccccc32)c(OC)c1`, for which the AC50 was 25.1 µM (active).
For the molecule `Cc1ccc(S(=O)(=O)N[C@@H](CCCCN)C(=O)CCl)cc1`, the activity, negative = inhibition entry was “inactive”.
Regarding `CCC[C@@](C)(COC(N)=O)COC(=O)NC(C)C`, the activity, negative = inhibition result was “inactive”.
`CC(C)[C@@]1(NC(=O)[C@@H]2C[C@H]3c4cccc5[nH]cc(c45)C[C@@H]3N(C)C2)O[C@]2(O)[C@H]3CCCN3C(=O)[C@H](Cc3ccccc3)N2C1=O`: the AC50 is 2.51 µM (active).
As to `CC(O)(CS(=O)(=O)c1cccc(C(F)(F)F)c1)C(=O)Nc1ccc(C(F)(F)F)cc1` (stereo not drawn), the AC50 is 11.2 µM (active).
`COCC(=O)N1CCC2(CCCN(Cc3ccncc3)C2)CC1`: the AC50 was 5.01 µM (active).
The same measure, in the same setting: next, `CC1(C)CCC2=C(O1)c1ccccc1C(=O)C2=O`: 31.6 µM (active); `CN1C(=O)C(=Cc2ccc(N3CCCCCC3)o2)C(=O)N(C)C1=S`: 7.94 µM (active).
Consider `CSCC[C@@H](N)P(C)(=O)O`, for which the activity, negative = inhibition was 21.1% [at 11.4 µM].
On to `O=c1[nH]oc2c1CCNC2`, for which the activity, negative = inhibition result is “inactive”.
Regarding `C=C1C/C(=C\C)C(=O)O[C@@H]2CCN3CC=C(COC(=O)[C@@]1(C)O)[C@H]23`, the activity, negative = inhibition result was “inactive”.
For `CCCCn1c(N)c(C(=O)NCc2cccs2)c2nc3ccccc3nc21`, the AC50 was 14.1 µM (active).
With `C=C1C(O)(c2ccccc2)C2CC[N+]1(C)CC2` (stereo not drawn), the activity, negative = inhibition result was “inactive”.
`CC[C@]1(C2=NCCN2)Cc2ccccc2O1`: the activity, negative = inhibition result is “inactive”.
With `CN1CCC(c2c[nH]c3ccc(O)cc23)CC1`, the activity, negative = inhibition entry is “inactive”.
As for `C/C(=N\OC(=O)NC(C)C)c1sc(-c2ccc(Cl)cc2)nc1C`, the AC50 was 7.08 µM (active).
With `CO[C@H]1C=C2CCN(C)[C@@H]2[C@@H]2c3cc4c(cc3C(=O)O[C@H]21)OCO4`, the activity, negative = inhibition entry is “inactive”.
Regarding `C=CCN1CC[C@]23c4c5ccc(O)c4O[C@@H]2/C(=N/NC(=O)c2ccccc2)CC[C@@]3(O)[C@H]1C5`, the activity, negative = inhibition entry is “inactive”.
As to `C[N+](C)(C)CCCCCC[N+](C)(C)C`, the activity, negative = inhibition is 21.2% [at 25.6 µM].
In the case of `C=CCn1c(O)c(C(CC)=NC2CC2)c(=O)[nH]c1=O`, the activity, negative = inhibition result is “inactive”.
For `COC(=O)[C@@H]1[C@@H]2C[C@H]3c4[nH]c5cc(OC)ccc5c4CCN3C[C@@H]2C[C@H](OC(=O)/C=C\c2cc(OC)c(OC)c(OC)c2)[C@H]1OC`, the activity, negative = inhibition result was “inactive”.
Turning to `C#C[C@@]1(O)CC[C@@H]2[C@@H]3CCC4=CC(=O)CC[C@@]4(C)[C@H]3CC[C@]21C`, the activity, negative = inhibition entry was “inactive”.
In the case of `CCN1CCN(S(=O)(=O)c2ccc(Cl)nc2)CC1`, the activity, negative = inhibition result is “inactive”.
Regarding `CC(C)(C)NC[C@@H](O)COc1cccc2[nH]c(C#N)cc12`, the activity, negative = inhibition result is “inactive”.
Turning to `c1ccc(C2CC2)c(OCC2=NCCN2)c1`, the activity, negative = inhibition result is “inactive”.
With `CCNC(=O)O/N=C(\C)c1sc(-c2ccccc2)nc1C`, the AC50 is 8.91 µM (active).
For the molecule `C[C@H](N)Cc1c[nH]c2ccc(O)cc12`, the activity, negative = inhibition result was “inactive”.
`NC[C@@H](CC(=O)O)c1ccc(Cl)cc1`: the activity, negative = inhibition entry is “inactive”.
Turning to `O=C(Oc1ccccc1)N1CCC2(CCCN(Cc3ccccc3)C2)CC1`, the activity, negative = inhibition entry was “inactive”.
As to `CC1(C)CCC(C)(C)c2c1ccc(O)c2Cc1c(O)ccc2c1C(C)(C)CCC2(C)C`, the activity, negative = inhibition was -17.2% [at 11.4 µM].
`NP(N)(=O)NC(=O)c1ccc(F)cc1`: the activity, negative = inhibition entry was “inactive”.
For the molecule `Clc1ccc(C(c2ccc(Cl)cc2)n2cc[n+](C[C@@H](OCc3ccc(Cl)cc3Cl)c3ccc(Cl)cc3Cl)c2)cc1`, the AC50 is 31.6 µM (active).
In the case of `Cc1c2cc[n+](CCN3CCCCC3)cc2c(C)c2c1[nH]c1ccc(O)cc12`, the activity, negative = inhibition was 17.8% [at 11.4 µM].
On to `COc1cc(-c2ccc(=O)[nH]n2)ccc1OC(F)F`, for which the activity, negative = inhibition was -1.03% [at 25.6 µM].
